Screening data (PubChem BioAssay)
COUP-TFII inh = NR2F2 (human) inhibition, primary screen; P24468; HEK293T NGFI-A luciferase reporter, luminescence; inhibition, % at 8.6 µM; 0.7% of 370,000 active;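 active means inhibition above a per-plate cutoff, mean inhibition of test wells between control levels plus 3 SD, cut at about 38% in these data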;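 further: cells cotransfected with COUP-TFII expression vector driving the NGFI-A reporter; 0% = median of COUP-TF2 test wells and 100% = reporter-only cells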
Target sequence (P24468 whole entry, looked up): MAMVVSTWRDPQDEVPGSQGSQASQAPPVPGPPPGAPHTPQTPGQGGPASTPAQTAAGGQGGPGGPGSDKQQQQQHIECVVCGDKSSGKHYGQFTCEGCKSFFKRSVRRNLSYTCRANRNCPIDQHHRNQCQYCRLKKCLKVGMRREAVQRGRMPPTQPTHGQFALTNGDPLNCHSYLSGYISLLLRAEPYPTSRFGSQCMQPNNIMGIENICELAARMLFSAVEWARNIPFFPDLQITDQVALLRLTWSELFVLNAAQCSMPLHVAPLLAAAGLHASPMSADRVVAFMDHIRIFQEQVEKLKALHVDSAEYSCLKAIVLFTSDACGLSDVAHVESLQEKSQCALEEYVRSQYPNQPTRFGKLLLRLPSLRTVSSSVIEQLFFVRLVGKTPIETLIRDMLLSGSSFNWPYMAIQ
Env fusion inh = inhibitors of HIV Env-mediated cell fusion. HeLa-JRFL Env/CEM21 cell fusion, luciferase. inhibition, % at 12.3 µM. 1.1% of 360,000 active. AID 651610;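 active means mean replicate inhibition score of at least 50 and every replicate individually at or above 50; inconclusive means only one of the two criteria met; inactive means mean below 50 and not all replicates reaching 50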;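 further: 0% = plate neutral controls and 100% = maraviroc near 300 nM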
aDG glyco act = alpha-DG glycosylation activation | activation, % at 10 µM | AID 624168 | Pro5-aDG cells, alpha-DG glycosylation AlphaScreen (IIH6); 0% Pro5, 100% B10-LARGE cell signal | 0.22% of 360,000 active;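 active means activation of at least 8% versus controls, or a plate z-score of at least 8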;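 further: Pro5 are CHO cells carrying HIG-tagged alpha-DG that lacks glycosylation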
Gli-Sufu block = blocks Gli-Sufu signaling in a luciferase reporter; Sufu-KO-LIGHT fibroblasts, Gli luciferase reporter luminescence; AID 588413; inhibition, % at 5 µM; 0.74% of 340,000 active;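 active means inhibition above about 55%, limit read from the data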;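 further: 0% = DMSO-treated cells and 100% = wells with medium but no cells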
GalR3 antag = blocks the human galanin receptor 3 | O60755 | HEK293 GalR3-CNG cAMP membrane potential fluorescence; galR3 body fused to GalR1 C-terminus | inhibition, % at 3 µM | 0.44% of 360,000 active | AID 651719;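 active means inhibition above the screen-wide average plus 3 SD, cut at about 13% in these data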;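 further: forskolin and galanin both at EC90 stimulate the cells; cAMP rise reported by CNG channel membrane potential dye signal; 0% = forskolin plus galanin with DMSO and 100% = forskolin alone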
* = called active by the depositor; ? = inconclusive; . = not tested or not shown; [ ] = dose if it differs, or a comment. Shown are actives, neighbours in structure and some others; about 2.1% of the full set was active somewhere.

SMILES	COUP-TFII inh	Env fusion inh	aDG glyco act	Gli-Sufu block	GalR3 antag
C[C@@H]1CCCCO[C@@H](CN(C)C(=O)CCCN(C)C)[C@H](C)CN([C@@H](C)CO)C(=O)c2cc(NS(=O)(=O)c3cn(C)cn3)ccc2O1	.	-6[16.7 µM]	.	.	.
CC(OC(=O)c1ccc(NC(=O)CC#N)cc1)C(=O)NCCC1=CCCCC1 (stereo not given)	3	76*	0	-34	-3
S=C(NCc1ccccn1)NN=Cc1ccccn1	-32	-1	2	74*	-8
COc1cccc(NC(=O)N(C)C[C@@H]2OCc3ccccc3-c3c(n(C)c4ccccc34)C(=O)N([C@@H](C)CO)C[C@@H]2C)c1	.	57*[16.7 µM]	.	.	.
C[C@@H]1CN([C@@H](C)CO)S(=O)(=O)c2ccc(-c3ccccc3)cc2O[C@H]1CN(C)S(C)(=O)=O	.	57*[16.7 µM]	.	.	.
CO[C@@H]1CN(C)C(=O)c2cc(NC(=O)C3CCCCC3)ccc2OC[C@@H](C)N(Cc2nccs2)C[C@H]1C	.	6[16.7 µM]	.	.	.
COc1ccc(OCC(=O)Nc2ccccc2N2CCCCC2)cc1	7	74*	0	4	-5
O=c1cc(-c2ccccc2Cl)oc2ccc([N+](=O)[O-])c(O)c12	6	-21	0	2	-6
COc1ccc(NC(=O)CN2C(=O)C(c3ccccc3)=NC23CCCCCC3)cc1	-9	-1	0	11	-1
O=C(NC12CC3CC(CC(C3)C1)C2)OCCNC1CCCCC1	6	77*	0	7	-4
CNC[C@H]1Oc2c(NC(=O)Nc3ccc(C(F)(F)F)cc3)cccc2C(=O)N([C@@H](C)CO)C[C@H]1C	.	63*[16.7 µM]	.	.	.
C[C@@H]1CN([C@H](C)CO)S(=O)(=O)c2ccc(C#CC3CCCCC3)cc2O[C@@H]1CN(C)C(=O)Cc1ccncc1	.	-25[16.7 µM]	.	.	.
CCNC(=O)C[C@@H]1CC[C@@H]2[C@@H](COc3ccc(NC(=O)Nc4ccc(C)cc4)cc3C(=O)N2C)O1	.	3[16.7 µM]	.	.	.
COc1ccc(S(=O)(=O)N(C)C[C@@H]2Oc3ccc(NS(=O)(=O)c4ccc(C)cc4)cc3CC(=O)N([C@H](C)CO)C[C@@H]2C)cc1	.	28[16.7 µM]	.	.	.
C[C@H]1CN([C@@H](C)CO)C(=O)c2cccc(NC(=O)C3CCCCC3)c2O[C@H]1CN(C)S(C)(=O)=O	.	62*[16.7 µM]	.	.	.
NC(=O)c1ccc(=O)n(C2OC(CO)C(O)C2O)c1 (stereo not given)	6	-130	0	6	-5
CCOc1ccc(NC(=S)Nc2ccc3nsnc3c2)cc1	-17	-68	7.8*	-2	2
CN1CCN(C(=O)[C@@H]2[C@@H](CO)[C@@H]3Cn4c(cccc4=O)[C@H]2N3Cc2ccncc2)CC1	.	-7[16.7 µM]	.	.	.
COc1cccc(-c2ccc3c(c2)[C@H]2[C@H](CCN2C(=O)C2CCCC2)[C@H](CO)N3)c1	.	56*[16.7 µM]	.	.	.
Cc1ccc(-c2cc([C@H]3[C@@H]4C=CCC[C@@]4(C)C(=O)N3Cc3ccccc3)ccc2F)cc1	9	46	0	-26	-4
COc1ccccc1-c1cn(CC[C@@H]2CC[C@@H](NC(=O)Cc3ccccn3)[C@@H](CO)O2)nn1	.	-13[16.7 µM]	.	.	.
CO[C@@H]1CN(C)C(=O)c2ccc(NC(=O)c3ccccn3)cc2OC[C@@H](C)N(C(=O)Nc2ccccc2Cl)C[C@H]1C	.	32[16.7 µM]	.	.	.
OC[C@@H]1CN(Cc2ccccc2)C[C@H](n2cnc3c(NCc4ccncc4)ncnc32)O1	6	59*	0	.	-8
Cc1ccc2c(c1)-c1c(ssc1=S)C(C)(C)N2C(=O)c1ccco1	-11	57*	-1	5	-2
COc1ccc(NS(=O)(=O)c2ccc(N3CCCCC3)c(NC(=O)C(C)NC(N)=O)c2)cc1 (stereo not given)	8	4	0	9	-5
SMILES	COUP-TFII inh	Env fusion inh	aDG glyco act	Gli-Sufu block	GalR3 antag
C[C@@H]1CCCCO[C@@H](CN(C)S(=O)(=O)c2ccc(Cl)cc2)[C@H](C)CN([C@@H](C)CO)C(=O)c2cc(NS(=O)(=O)c3cccs3)ccc2O1	.	-30[16.7 µM]	.	.	.
COc1ccc(/C=N/NC(=O)c2cc(-c3ccccc3)nc3ccccc23)cc1O	5	18	0	-1	-8
CCOC(=O)[C@@H]1[C@H]2COc3ccc(Br)cc3[C@@H]2N2C(=O)N(c3ccccc3)C(=O)[C@@]12C	8	87*	0	21	-1
Cc1cccc(-n2c(SCC(=O)NCc3ccco3)nc3ccccc3c2=O)c1	-4	62*	0	5	2
CO[C@H]1CC[C@H]2CCN(C)C(=O)CCCN(C)C(=O)c3cc(C#N)ccc3OC[C@H]1O2	.	15[16.7 µM]	.	.	.
CCc1nnc(NC(=O)[C@@H](NC(=O)c2cccc(S(=O)(=O)N(CC)CC)c2)C(C)C)s1	-14	70*	0	5	1
Cc1ccc(OCC(=O)Nc2ccc3c(c2)nc(CCN2CCN(c4ccccn4)CC2)n3C)cc1	34	61*	1	.	-8
COc1ccc(CNC(=O)CN(Cc2ccc(Cl)cc2)S(=O)(=O)c2ccccc2)cc1	27	59*	1	-18	-6
Cc1ccc(NC(=O)CCNS(=O)(=O)c2cc(Br)cnc2N)cc1Cl	-8	32	0	5	-9
C[C@H]1NC(=O)[C@@]2(C)[C@H](c3ccccc3)[C@H]3COc4ccccc4[C@@H]3N2C1=O	2	92*	0	-3	-7
CCNC(=O)C[C@@H]1CC[C@@H]2[C@H](COc3ccc(NC(=O)C4CCCCC4)cc3C(=O)N2C)O1	.	-9[16.7 µM]	.	.	.
Cc1nc2c(-c3ccc(F)cc3)c(C)nn2c(C)c1CCC(=O)NC(C)CCc1ccco1 (stereo not given)	7	65*	0	8	3
c1ccc(CSc2nnc([C@@H]3CCCN3)o2)cc1	-1	94*	0	-8	-4
CCNC(=O)CSc1nc2cc(S(=O)(=O)Nc3ccc(OC)cc3)ccc2o1	6	-3	0	11	0
C[C@@H]1CN([C@@H](C)CO)C(=O)c2cc(NC(=O)CCC(F)(F)F)ccc2O[C@H]1CN(C)CC1CCCCC1	.	-7[16.7 µM]	.	.	.
NCC[C@H]1CC[C@H](NC(=O)Nc2ccc(F)cc2)[C@@H](CO)O1	.	20[16.7 µM]	.	.	.
COC(=O)c1ccc(N2C(c3cc(OC)cc(OC)c3)=Cc3ccc(OC)cc3C2CC(=O)c2ccco2)cc1 (stereo not given)	2	1	-1	.	-5
O=C(C[C@H]1CC[C@H](NC(=O)NC2CCCC2)[C@@H](CO)O1)NCc1ccc(F)cc1	.	5[16.7 µM]	.	.	.
COc1ccccc1CC1(C)C(=O)Nc2ccc(S(=O)(=O)NC3CCCCC3)cc21 (stereo not given)	0	56*	0	.	-5
COc1cccc(CNc2nc3cc(-c4ccccc4)sc3c(=O)n2C)c1OC	-6	66*	0	.	-4
